Source: PubChem BioAssay AID1159580 (chemical genetic matrix, 2015)
Screen size: about 5,500 compounds; about 2,000 (36%) were called active. Roughly 18% stayed inconclusive and do not appear here. Cut-off read from the data, not from the text of the source: active = normalized growth mostly below about 0.91 (no sharp cut-off); inconclusive = no clear call, values can overlap the other calls; inactive = mostly above about 0.92. This is one part of the list.

Assay: chemical genetic growth profiling, strain panel (AID 1159580);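 note: tested at 20 µM; growth read once vehicle control cultures reached saturation at 30 °C; 1 = growth at the plate median or of vehicle wells; lower values mean less growth of the strain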
Details: growth OD
[1] = S. cerevisiae deletion strains, locus YAL013W, strain DEP1, stronger effect = lower value
[2] = S. cerevisiae deletion strains, locus YBR229C, strain ROT2, stronger effect = lower value
[3] = S. cerevisiae deletion strains, locus YDL101C, strain DUN1, stronger effect = lower value
[4] = S. cerevisiae deletion strains, locus YDL134C, strain PPH21, stronger effect = lower value
[5] = S. cerevisiae deletion strains, locus YDR150W, strain NUM1, stronger effect = lower value
[6] = S. cerevisiae deletion strains, locus YEL061C, strain CIN8, stronger effect = lower value
[7] = S. cerevisiae deletion strains, locus YGR078C, strain PAC10, stronger effect = lower value
[8] = S. cerevisiae deletion strains, locus YHR030C, strain SLT2, stronger effect = lower value
[9] = S. cerevisiae deletion strains, locus YHR087W, strain rtc3, stronger effect = lower value
[10] = S. cerevisiae deletion strains, locus YJR043C, strain POL32, stronger effect = lower value
[11] = S. cerevisiae deletion strains, locus YJR075W, strain HOC1, stronger effect = lower value
[12] = S. cerevisiae deletion strains, locus YLR039C, strain RIC1, stronger effect = lower value
[13] = S. cerevisiae deletion strains, locus YLR058C, strain SHM2 (second series), stronger effect = lower value
[14] = S. cerevisiae deletion strains, locus YLR085C, strain ARP6, stronger effect = lower value
[15] = S. cerevisiae deletion strains, locus YLR262C, strain YPT6, stronger effect = lower value
[16] = S. cerevisiae deletion strains, locus YML094W, strain GIM5, stronger effect = lower value
[17] = S. cerevisiae deletion strains, locus YMR219W, strain ESC1, stronger effect = lower value
[18] = S. cerevisiae deletion strains, locus YMR263W, strain SAP30, stronger effect = lower value
[19] = S. cerevisiae deletion strains, locus YNL153C, strain GIM3, stronger effect = lower value
[20] = S. cerevisiae deletion strains, locus YNL298W, strain CLA4 (second series), stronger effect = lower value
[21] = S. cerevisiae deletion strains, locus YNL322C, strain KRE1, stronger effect = lower value
[22] = S. cerevisiae deletion strains, locus YNR030W, strain Alg12, stronger effect = lower value
[23] = S. cerevisiae deletion strains, locus YPL055C, strain LGE1, stronger effect = lower value
[24] = S. cerevisiae deletion strains, locus YPL241C, strain CIN2, stronger effect = lower value
[25] = S. cerevisiae deletion strains, locus YPR135W, strain CTF4, stronger effect = lower value

Measured: normalized growth

COc1ccc(/C(C#N)=C/c2ccc(OC)c(OC)c2)cc1
active: [8] 0.548 | [12] 0.717 | [14] 0.768 | [15] 0.741
inactive: [1] 0.953 | [2] 0.98 | [3] 0.985 | [4] 0.949 | [5] 0.951 | [6] 0.961 | [7] 0.968 | S. cerevisiae deletion strains, locus YGR229C, strain SMI1, stronger effect = lower value 0.972 | [9] 0.962 | S. cerevisiae deletion strains, locus YJL187C, strain SWE1, stronger effect = lower value 1 | [10] 0.964 | [11] 0.95 | [13] 0.998 | [16] 0.933 | [17] 0.998 | [18] 0.953 | [19] 0.969 | [20] 0.936 | [21] 0.994 | [22] 0.925 | [23] 0.9 | [24] 0.933 | [25] 0.698

N#C/C(=C\C=C\c1ccccc1)c1nc2ccccc2[nH]1
active: [8] 0.673 | S. cerevisiae deletion strains, locus YLR113W, strain HOG1, stronger effect = lower value 0.658 | S. cerevisiae deletion strains, locus YPL256C, strain CLN2, stronger effect = lower value 0.767
inactive: S. cerevisiae deletion strains, locus YAR019C, strain CDC15, stronger effect = lower value 0.958 | S. cerevisiae deletion strains, locus YBL105C, strain PKC1, stronger effect = lower value 0.969 | S. cerevisiae deletion strains, locus YBR135W, strain CKS1, stronger effect = lower value 0.944 | S. cerevisiae deletion strains, locus YBR136W, strain MEC1, stronger effect = lower value 0.962 | S. cerevisiae deletion strains, locus YBR160W, strain CDC28, stronger effect = lower value 0.962 | S. cerevisiae deletion strains, locus YDL017W, strain CDC7, stronger effect = lower value 0.961 | S. cerevisiae deletion strains, locus YDL028C, strain MPS1, stronger effect = lower value 0.962 | [3] 0.973 | S. cerevisiae deletion strains, locus YDL108W, strain KIN28, stronger effect = lower value 0.968 | S. cerevisiae deletion strains, locus YDL132W, strain cdc53, stronger effect = lower value 0.964 | S. cerevisiae deletion strains, locus YDL214C, strain PRR2, stronger effect = lower value 0.864 | S. cerevisiae deletion strains, locus YDR052C, strain DBF4, stronger effect = lower value 0.966 | S. cerevisiae deletion strains, locus YDR054C, strain cdc34, stronger effect = lower value 0.955 | S. cerevisiae deletion strains, locus YDR226W, strain ADK1, stronger effect = lower value 0.962 | S. cerevisiae deletion strains, locus YDR477W, strain SNF1, stronger effect = lower value 0.823 | S. cerevisiae deletion strains, locus YER123W, strain YCK3, stronger effect = lower value 0.878 | S. cerevisiae deletion strains, locus YER133W, strain GLC7, stronger effect = lower value 0.834 | S. cerevisiae deletion strains, locus YFL009W, strain cdc4, stronger effect = lower value 0.964 | S. cerevisiae deletion strains, locus YFL029C, strain CAK1, stronger effect = lower value 0.958 | S. cerevisiae deletion strains, locus YFR003C, strain YPI1, stronger effect = lower value 0.976 | S. cerevisiae deletion strains, locus YFR019W, strain FAB1, stronger effect = lower value 0.966 | S. cerevisiae deletion strains, locus YFR028C, strain CDC14, stronger effect = lower value 0.956 | S. cerevisiae deletion strains, locus YGR040W, strain KSS1, stronger effect = lower value 0.83 | S. cerevisiae deletion strains, locus YGR052W, strain FMP48, stronger effect = lower value 0.916 | S. cerevisiae deletion strains, locus YGR092W, strain DBF2, stronger effect = lower value 0.829 | S. cerevisiae deletion strains, locus YHR079C, strain IRE1, stronger effect = lower value 0.848 | S. cerevisiae deletion strains, locus YHR082C, strain KSP1, stronger effect = lower value 0.819 | S. cerevisiae deletion strains, locus YHR205W, strain SCH9, stronger effect = lower value 0.818 | S. cerevisiae deletion strains, locus YIL147C, strain SLN1, stronger effect = lower value 0.967 | S. cerevisiae deletion strains, locus YJL095W, strain BCK1, stronger effect = lower value 0.729 | S. cerevisiae deletion strains, locus YJL128C, strain PBS2, stronger effect = lower value 0.957 | S. cerevisiae deletion strains, locus YJL157C, strain FAR1, stronger effect = lower value 0.886 | S. cerevisiae deletion strains, locus YJR016C, strain ILV3, stronger effect = lower value 0.958 | S. cerevisiae deletion strains, locus YJR066W, strain TOR1 (second series), stronger effect = lower value 0.871 | S. cerevisiae deletion strains, locus YJR066W, strain TOR1, stronger effect = lower value 0.791 | S. cerevisiae deletion strains, locus YKL048C, strain ELM1, stronger effect = lower value 0.904 | S. cerevisiae deletion strains, locus YKL067W, strain YNK1, stronger effect = lower value 0.898 | S. cerevisiae deletion strains, locus YKL101W, strain HSL1, stronger effect = lower value 0.882 | S. cerevisiae deletion strains, locus YKL193C, strain SDS22, stronger effect = lower value 0.95 | S. cerevisiae deletion strains, locus YKL203C, strain TOR2, stronger effect = lower value 0.878 | S. cerevisiae deletion strains, locus YLR133W, strain CKI1, stronger effect = lower value 0.891 | S. cerevisiae deletion strains, locus YLR403W, strain SFP1, stronger effect = lower value 0.86 | S. cerevisiae deletion strains, locus YML070W, strain DAK1, stronger effect = lower value 0.864 | S. cerevisiae deletion strains, locus YMR001C, strain CDC5, stronger effect = lower value 0.956 | S. cerevisiae deletion strains, locus YMR205C, strain PFK2 (second series), stronger effect = lower value 0.901 | S. cerevisiae deletion strains, locus YMR277W, strain FCP1, stronger effect = lower value 0.955 | S. cerevisiae deletion strains, locus YNL006W, strain LST8, stronger effect = lower value 0.96 | S. cerevisiae deletion strains, locus YNL020C, strain ARK1, stronger effect = lower value 0.896 | S. cerevisiae deletion strains, locus YNL161W, strain CBK1, stronger effect = lower value 0.956 | S. cerevisiae deletion strains, locus YNL183C, strain NPR1, stronger effect = lower value 0.793 | S. cerevisiae deletion strains, locus YNL207W, strain RIO2, stronger effect = lower value 0.946 | S. cerevisiae deletion strains, locus YNL222W, strain SSU72, stronger effect = lower value 0.957 | S. cerevisiae deletion strains, locus YNL307C, strain MCK1 (second series), stronger effect = lower value 0.866 | S. cerevisiae deletion strains, locus YOL078W, strain AVO1, stronger effect = lower value 0.954 | S. cerevisiae deletion strains, locus YOL136C, strain PFK27, stronger effect = lower value 0.885 | S. cerevisiae deletion strains, locus YOR061W, strain CKA2, stronger effect = lower value 0.908 | S. cerevisiae deletion strains, locus YOR119C, strain RIO1, stronger effect = lower value 0.875 | S. cerevisiae deletion strains, locus YOR231W, strain MKK1, stronger effect = lower value 0.828 | S. cerevisiae deletion strains, locus YOR329C, strain SCD5, stronger effect = lower value 0.976 | S. cerevisiae deletion strains, locus YPL031C, strain PHO85, stronger effect = lower value 0.824 | S. cerevisiae deletion strains, locus YPL153C, strain RAD53, stronger effect = lower value 0.855 | S. cerevisiae deletion strains, locus YPL204W, strain HRR25, stronger effect = lower value 0.827 | S. cerevisiae deletion strains, locus YPL209C, strain IPL1, stronger effect = lower value 0.963 | S. cerevisiae deletion strains, locus YPR025C, strain CCL1, stronger effect = lower value 0.952 | S. cerevisiae deletion strains, locus YPR106W, strain ISR1, stronger effect = lower value 0.965 | S. cerevisiae deletion strains, locus YPR111W, strain DBF20, stronger effect = lower value 0.944 | S. cerevisiae deletion strains, strain NNK1, stronger effect = lower value 0.942 | S. cerevisiae deletion strains, strain TSCII, stronger effect = lower value 0.952

COc1ccc(/C=C(\C#N)c2nc3ccccc3[nH]2)cc1OC
inactive: [1] 0.947 | [2] 0.947 | [3] 0.961 | [4] 0.942 | [5] 0.934 | [6] 0.921 | [7] 0.948 | [8] 0.703 | [9] 0.912 | [10] 0.959 | [12] 0.817 | [13] 0.957 | [15] 0.851 | [16] 0.909 | [17] 0.971 | [18] 0.956 | [19] 0.975 | [20] 0.856 | [21] 0.95 | [22] 0.906 | [23] 0.885 | [25] 0.759 | S. cerevisiae strains, strain wild type, stronger effect = lower value 0.94
active: [11] 0.859 | [14] 0.499 | S. cerevisiae deletion strains, locus YMR307W, strain GAS1, stronger effect = lower value 0.609 | S. cerevisiae deletion strains, locus YOL006C, strain TOP1, stronger effect = lower value 0.725 | [24] 0.857
